# Measured values taken from PubChem BioAssay (NCI).
# The panel holds about 83,000 compounds, 20% with a hit somewhere; the sample as a whole holds those more often.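 Values shown are percent growth following 48 h exposure of cells in 96-well plates to a single concentration of compound; below 10 was considered active.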 A number with no mark means an inactive call. Calls of active or inactive are those of the source.
# Tested on: MDA-MB-468 breast
# Experiment: NCI-60 one-dose screen, 48 h (100 = growth as untreated, 0 = no growth, -100 = all killed)
# Details: 10 µM unless noted
row,SMILES,growth
1,O=C1C(Cl)=C(NCc2ccco2)C(=O)c2ccccc21,25%
2,c1ccc(CCNc2ncnc3[nH]ncc23)cc1,70.9%
3,CCOc1cccc(/C=N/NC(=O)c2ccccc2Nc2ccnc(C(F)(F)F)c2)c1O,-23.6% (active)
4,N#C/C(=C\c1ccc(Cl)cc1)n1nnc2cc(F)c(F)cc21,3.5% (active)
5,COc1ccc(S(=O)(=O)c2ccc(F)cc2)cc1,105%
6,O=C(CSc1nccc(=O)[nH]1)Nc1ccc(-c2nc3ccccc3[nH]2)cc1,118%
7,C=CCN1C(=O)c2cccc3c(-c4ccc5c(c4)ncn5C4CCCCC4)ccc(c23)C1=O,34.6%
8,Cc1nn(CCO)c(C)c1N=[N+]([O-])c1c(C)nn(CCO)c1C,-59% (active)
9,Brc1ccccc1Nc1ccc2nnc(-c3ccncc3)n2n1,85.3%
10,O=C(Nc1ccc(Oc2cccc(F)c2)c(Cl)c1)c1cnccn1,0.0833% (active)
11,O=c1[nH]c(-c2ccncc2)nc2sc3c(c12)CCCCCC3,99.2%
12,COc1ccc(/C=C(\C#N)n2nnc3cc(F)c(F)cc32)cc1,8.69% (active)
13,O=S=Nc1ccc([N+](=O)[O-])cc1,103%
14,COc1ccc(N(C)c2nc(N)nc3sc4c(c23)CCCC4)cc1,19.4%
15,COC(=O)c1cnc2c(c1)Oc1ccc(Cl)cc1-c1cc(C)nn1-2,92%
16,COc1cccc2cc(N(C)c3ncnc4ccccc34)ccc12,-7.56% (active)
17,C[C@]12C[C@@H](c3ccoc3)OC(=O)[C@@H]1CC[C@]1(C)[C@@H]2CC[C@@H](O)[C@]1(C)O,88.3%
